# PubChem BioAssay
# Unmarked numbers belong to inactive results. How the calls were made is not given here.
# Molecular target: Pantothenate synthetase (Mycobacterium tuberculosis (strain ATCC 25618 / H37Rv)) (UniProt P9WIL5)
# Assay: Coupled enzyme confirmation of inhibitors against recombinant Mtb PanC (AID 375);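 further: 0% = full reaction with vehicle and 100% = no enzyme background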
# Settings: coupled enzyme assay; at 10 µM, stronger effect = higher value
# Chain of Pantothenate synthetase (Mycobacterium tuberculosis (strain ATCC 25618 / H37Rv)) (P9WIL5 whole entry, looked up): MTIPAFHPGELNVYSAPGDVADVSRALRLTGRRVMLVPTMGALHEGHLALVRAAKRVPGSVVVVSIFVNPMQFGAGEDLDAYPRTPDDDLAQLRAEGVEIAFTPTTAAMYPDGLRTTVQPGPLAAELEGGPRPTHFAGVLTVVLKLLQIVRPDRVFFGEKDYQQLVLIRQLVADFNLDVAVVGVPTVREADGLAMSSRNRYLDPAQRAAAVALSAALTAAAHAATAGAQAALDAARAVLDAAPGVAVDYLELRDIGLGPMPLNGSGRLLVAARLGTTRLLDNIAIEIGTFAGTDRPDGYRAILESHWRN
row,Compound,inhibition
1,O=C(Nc1ccc(Cl)c(Cl)c1)Nc1cc(C(=O)N2CCOCC2)ccc1N1CCCCC1,4%
2,COc1cccc(NC(=O)C2CCCN2C(=O)Nc2cccc(F)c2)c1 (stereo not given),0%
3,O=C1N[C@@H](Cc2cnc[nH]2)C(=O)N2CCC[C@@H]12,0%
4,COC(=O)C1=C(C)Nc2nnnn2C1c1ccc(Cl)cc1Cl (stereo not given),0%
5,COc1ccc(-c2nc(C)sc2CC(=O)O)cc1,4%
6,CC(C)N(C(=O)CSc1nnc(-c2cc3ccccc3cc2O)n1Cc1ccco1)C(C)C,1%
7,Cn1c(=O)cc(OCCCC(=O)Nc2ccc3c(c2)OCCO3)c2ccccc21,1%
8,Cc1ccc(C)c(N2CCN(CCCNC(=O)Cn3cc4c(n3)CCCCC4)CC2)c1,2%
9,COc1cc(C2C3=C(CC(C)(C)CC3=O)Nc3c2c(=O)[nH]c(=O)n3Cc2ccccc2)ccc1O (stereo not given),4%
10,O=S(=O)(NCC(c1cccnc1)N1CCN(c2ccccc2)CC1)c1cc(F)ccc1F (stereo not given),0%
11,CCC(C)N=C1SCC(C)(/C=N/O)S1 (stereo not given),0%
12,Cc1cc(C)c2[nH]c(=O)c(C(c3nnnn3Cc3ccc4c(c3)OCO4)N3CCC(C)CC3)cc2c1 (stereo not given),0%
13,CC(=O)Nc1ccc(S(=O)(=O)n2nc(C)cc2C)cc1,0%
14,COc1cc(OC)c(NC(=O)c2ccco2)cc1Cl,0%
15,Cc1ccc(-c2nn3c(C)nnc3s2)cc1N,0%
16,O=C(c1cccs1)c1cn(CC(=O)N2CCc3ccccc3C2)c2ccccc12,2%
17,CC(=O)c1sc(NC(=O)C2COc3ccccc3O2)nc1C (stereo not given),3%
18,CCOC(=O)c1cc(-c2ccc3c(c2)OCO3)nc2onc(C)c12,0%
19,COc1ccc(OC)c(S(=O)(=O)N2CCC(C(=O)NCc3ccccc3OC)CC2)c1,0%
20,O=C(c1cccnc1)N1CCc2ccccc21,3%

row,Compound,inhibition
1,CCCCC(=O)NCCc1cc2ccc(OC)cc2[nH]c1=O,0%
2,O=C(O)C1CCCN1S(=O)(=O)c1ccc2ccccc2c1 (stereo not given),3%
3,CCOC(=O)N1CCN(c2c(NCC3CCN(Cc4cccc(C)c4)CC3)c(=O)c2=O)CC1,4%
4,CCOC(=O)N1CCN(C(=O)c2ccc3c(SCC(=O)O)c4c(nc3c2)CCCC4)CC1,0%
5,O=C(O)CCc1ccc(-c2ccccc2)n1CC(=O)O,0%
6,Cn1c(=N)n(CC(=O)O)c2ccccc21,9%
7,CCCCOCCCNC(=O)c1ccccc1OCC,2%
8,c1ccc(-n2c(Sc3cnccn3)nnc2-c2cccs2)cc1,0%
9,CCOC(=O)c1cnc(C(C)(C)C)[nH]c1=O,10%
10,CSCCC(NC(=O)c1occc1C)C(=O)O (stereo not given),0%
11,COc1ccc(C(N)=O)cc1N,0%
12,COc1ccccc1OCc1ccc(C(=O)Nc2ccncc2)o1,2%
13,CC(N)C12CC3CC(C1)CC(C(C)N)(C3)C2 (stereo not given),0%
14,Cn1c(C(=O)NCc2cccnc2)cc2sccc21,0%
15,CCOc1cc(NC(=O)c2ccco2)c(OCC)cc1NC(=O)CCC(=O)NCc1cccnc1,3%
16,O=C1C(C=NCCCn2ccnc2)=C(O)c2ccccc21,8%
17,CCOC(=O)c1c(C)oc2ccc(O)c(CN(C)C)c12,0%
18,CCN(CC)CCN1C(=O)c2oc3ccc(F)cc3c(=O)c2C1c1ccncc1 (stereo not given),0%
19,COc1ccccc1N1CCN(C/C(O)=C(\C#N)c2nc(-c3ccccc3)cs2)CC1,2%
20,CC1=CCC(C(C)(C)NC(=O)c2ccccc2)C/C1=N\O (stereo not given),0%
